Source: PubChem
Lmaj promast: inhibitors of Leishmania major promastigote growth; Leishmania major promastigotes, resazurin fluorescence viability; inhibition, % at 10 µM; 200,000 tested, 9% active; AID 1063; in the data active = inhibition above about 50%;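 note: promastigotes grown with compound for 44 hours at 28 °C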
CHOP inh: CHOP inhibition in unfolded protein response. CHO-K1 CHOP-promoter luciferase, tunicamycin-induced, 15-18 h. inhibition, % at 10 µM. 220,000 tested, 3.8% active. AID 2732;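 active = compounds that reduced the stress-induced luciferase reporter signal by more than about 70% of percent inhibition, limit read from the data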;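 note: 0% = tunicamycin plus vehicle and 100% = wells without tunicamycin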
WT yeast gro inh: growth inhibition of WT yeast, mitochondrial fusion screen. mitochondrial fusion phenotypic screen, WT strain. inhibition, % at 10 µM. 190,000 tested, 2.1% active. AID 1362; in the data active = inhibition above about 58%; tested in S. cerevisiae
Arbovirus anti: antivirals against arbovirus infection; inhibition, % at 10 µM; arbovirus infection cell-based antiviral screen; 200,000 tested, 0.37% active; AID 1251; in the data active = inhibition above about 30%
An asterisk follows results filed as active; x = no result given. In the library only some 12% were active in any assay of this set; here they are far more common.

SMILES | Lmaj promast | CHOP inh | WT yeast gro inh | Arbovirus anti
COc1ccc(N=C2C(=Nc3ccc(OC)cc3)N(c3ccc(OC)cc3)C(=S)N2c2ccccc2)cc1 | 19 | 5 | 6 | -25
COc1ccc(N2CCN(C(=O)c3ccc(CS(=O)(=O)c4ccc(OC)cc4)o3)CC2)cc1 | 81* | 36 | -2 | 3
CCOC(=O)c1[nH]c(CSc2nnc(-c3ccc(OC)cc3)o2)c(C(=O)OCC)c1C | -12 | 70* | 10 | -4
O=C1CC(c2ccco2)c2ccc3ccccc3c2N1 (configuration not stated) | -6 | 20 | 2 | -1
CCN(CC)S(=O)(=O)c1ccc(C)c(NC(=S)N2CCN(Cc3ccc4c(c3)OCO4)CC2)c1 | 96* | 45 | 4 | 23
CC1(C)C(C=C(Cl)Cl)C1C(=O)N1CCN(c2ccccc2)CC1 (configuration not stated) | 0 | 78* | 43 | -1
CCOC(=O)C1(Cc2cccc(OC)c2)CCN(Cc2ccccc2OC)CC1 | 20 | 19 | 9 | 11
CCN1CCN(c2ccc(S(=O)(=O)N(CC)CC)cc2[N+](=O)[O-])CC1 | 95* | 3 | 12 | -2
O=C(CCN1CCc2ccccc2C1)Nc1ccccc1 | 2 | -1 | 7 | 0
COc1ccc(NC(=O)Nc2ccc(F)c(F)c2)c(OC)c1 | 3 | 25 | 20 | -1
CCCCNC(=O)C1CCC(CNc2nc(=S)[nH]c3ccccc23)CC1 (configuration not stated) | 5 | 23 | -9 | -13
C/C(=N\NC(=O)c1ccc(CN2CCOCC2)cc1)c1ccc([N+](=O)[O-])cc1 | 77* | 17 | -5 | 8
COc1ccccc1NC(=S)N(CCCN1CCOCC1)Cc1cn(C)c2ccccc12 | 68* | 26 | 11 | 14
CCOc1ccc(-n2c(-c3ccccc3)c[n+]3c2CCCCC3)cc1 | 100* | 33 | 2 | 17
CS(=O)(=O)N1CCC(C(=O)NCCc2ccccc2)CC1 | -5 | -33 | -12 | 8
CCOC(=O)/C(=N\Nc1ccccc1Cl)N1CC(C)OC(C)C1 (configuration not stated) | x | 70* | x | x
COc1cc(C2NC(=S)NC3=C2CCc2ccccc23)cc(OC)c1OC (configuration not stated) | 4 | -3 | -4 | -2
O=C(/C=C/c1ccccc1Cl)c1ccccc(=O)c1O | 100* | -64 | -17 | -38
CCn1c(C2CC(=O)N(c3cc(C)cc(C)c3)C2)nc2ccccc21 (configuration not stated) | -3 | 75* | -12 | 7
NC(=S)n1[nH]c(-c2ccc([N+](=O)[O-])cc2)c(N=Nc2ccccc2[N+](=O)[O-])c1=O | 20 | 85* | 9 | -10
O=C(Nc1ccccc1)N1CCSc2ccccc21 | -5 | 5 | 4 | 1
Cc1cc(/C=N/n2c(COc3ccccc3)nc3ccccc3c2=O)c(O)c([N+](=O)[O-])c1 | -1 | 34 | -6 | -28
Cc1ccc(-n2c(N)c(C#N)c(-c3ccccc3)c(C#N)c2=O)cc1 | -3 | -6 | 70* | 4
CC(C)c1nc2sc3ccccc3c(=O)c2c(=O)n1Cc1ccccc1 | x | 11 | x | x
COCc1cc(CN2CCN(C)CC2)c(O)c2ncccc12 | 100* | -240 | 4 | -29
SMILES | Lmaj promast | CHOP inh | WT yeast gro inh | Arbovirus anti
COc1ccc(CC(=S)N2CCOCC2)cc1 | -2 | -18 | -1 | 3
CCN(CC(=O)Nc1ccccc1Br)Cc1nc2ccccc2c(=O)[nH]1 | 3 | 4 | 20 | 6
COc1ccc2[nH]c(=O)c(CN(C(=O)c3ccco3)C3CCCCC3)cc2c1 | 94* | 44 | x | 5
Cc1ccnc2c(N3C(=O)C4C5c6ccccc6C(c6ccccc65)C4C3=O)cccc12 (configuration not stated) | 58* | 27 | -16 | -3
O=C(NNC(=O)c1cc(-c2ccc(Cl)cc2Cl)nc2ccccc12)Nc1ccccc1 | 70* | 96* | -13 | -20
COC(=O)c1cccc(C23CC4(C2)[C@H](CN(Cc2cccnc2)[C@@H]4c2ccccc2)C3c2ccccc2)c1 (some centres not stated) | x | 13 | x | x
CCOC(=O)C1(Cc2ccccc2)CCN(CC2CC=CCC2)CC1 (configuration not stated) | 80* | 31 | -5 | -9
Oc1c(C(c2ccccn2)N2CCC(Cc3ccccc3)CC2)cc(Cl)c2cccnc12 (configuration not stated) | 99* | -346 | 17 | -30
CSc1nc2ccc(S(=O)(=O)N3CCCCC3)cc2s1 | -2 | 8 | -10 | 1
CCC(=O)NNc1nc2c(C)cccc2s1 | -4 | 54 | 9 | -4
COc1ccc2[nH]c(=O)c(CN(C(C)=O)C3CCCCC3)cc2c1 | -1 | 52 | 17 | -8
CC(C)(C)C(=O)NC(=S)Nc1cc(C(F)(F)F)ccc1N1CCOCC1 | 2 | 47 | 26 | -1
Cc1cc(Nc2ccccc2)nn1C(=O)c1ccc([N+](=O)[O-])cc1 | -3 | 5 | -6 | -2
O=C(CN1C2=NCCCN2c2ccccc21)c1cccc(Br)c1 | 94* | 24 | 1 | 5
O=C(CCSc1ccc(Cl)cc1)NC12CC3CC(CC(C3)C1)C2 | 3 | -1 | 83* | -27
Cc1[nH]c2ccccc2c1C(=O)C(=O)NCCOc1ccccc1 | 8 | 22 | 0 | -5
O=C(COc1ccc(Br)cc1CNC1CCCC1)Nc1ccccc1 | 53* | 11 | 20 | 5
COc1ccc(COC(=O)Nc2cn(C)nc2C(F)(F)F)cc1 | -2 | 17 | 6 | -1
COc1ccc(CNc2ccc3c(c2)ncn3-c2ccccc2OC)cc1 | 100* | 33 | 30 | 1
Cc1ccccc1-c1noc(-c2ccccc2F)n1 | -6 | 78* | 14 | 5
CCc1ccc(OCC(=O)NC(=S)Nc2cccc(CO)c2)c(Br)c1 | -2 | 83* | x | 3
Cc1nn(C)c(Oc2ccc(Cl)cc2)c1C(=O)Nc1ccc(F)cc1F | -4 | 57 | -3 | 4
Cc1cc(=O)oc2cc(OCc3ccc(S(=O)(=O)N4CCOCC4)cc3)ccc12 | 80* | 15 | 14 | 16
COc1ccc(-c2cc(CNC(=O)CCl)on2)cc1 | 66* | 35 | 4 | 6
c1ccc(-c2nc(NCCCn3ccnc3)c3ccccc3n2)cc1 | 54* | 13 | 6 | 4
SMILES | Lmaj promast | CHOP inh | WT yeast gro inh | Arbovirus anti
CCC(CO)[n+]1c(C)cc(/C=C2\Sc3ccccc3N2Cc2ccccc2)cc1C (configuration not stated) | 100* | 56 | 59* | -38
O=S(=O)(c1ccccc1)N1CCC(n2nnc3cc(F)ccc32)CC1 | 11 | -11 | -16 | 5
Cc1ccc(C=Nc2ccc(N(C)C)cc2)o1 | 80* | -33 | 4 | -3
O=C(CCN1CCN(c2ccccc2)CC1)N/N=C/c1ccccc1O | 98* | 48 | -9 | -25
O=C1CCCC2=C1C(c1cccc(O)c1)C1=C(N2)c2ccccc2C1=O (configuration not stated) | -5 | 27 | 2 | 0
CN(C)CCCN(C(=O)COc1ccc(Cl)cc1)c1nc2c(F)cccc2s1 | 0 | 19 | 0 | -2
Cc1ccc2c(c1)C1(C)C(C(C)(C)N2C=O)C1(Cl)Cl (configuration not stated) | x | 6 | x | x
Cn1c(C(=O)N2CCCC(C(=O)c3ccc(C(F)(F)F)cc3)C2)cc(=O)n(C)c1=O (configuration not stated) | -3 | -15 | 11 | -2
